Results taken from PubChem BioAssay (Tox21).
A number with no mark means an inactive call. Results filed as inconclusive are left out. Where a call stands in place of a potency, no number is given. Calls of active or inactive are those of the source. Unless noted, calls come from the whole dose curve; as a rule, active = well fitted curve in the direction sought with a large enough effect in the repeat runs; inconclusive = weak or mixed curves; inactive = no such curve, though single readings can be large; an effect the other way counts as inactive or inconclusive.

Legend:
[1] = molecular target: Progesterone receptor (Homo sapiens) (UniProt P06401); assay: qHTS assay to identify small molecule agonists of the progesterone receptor (PR) signaling pathway (AID 1346784; calls by dose curve; note: nearly all actives have a fitted effect of over 30% in size)
Sequence of Progesterone receptor (Homo sapiens) (P06401 whole entry, looked up): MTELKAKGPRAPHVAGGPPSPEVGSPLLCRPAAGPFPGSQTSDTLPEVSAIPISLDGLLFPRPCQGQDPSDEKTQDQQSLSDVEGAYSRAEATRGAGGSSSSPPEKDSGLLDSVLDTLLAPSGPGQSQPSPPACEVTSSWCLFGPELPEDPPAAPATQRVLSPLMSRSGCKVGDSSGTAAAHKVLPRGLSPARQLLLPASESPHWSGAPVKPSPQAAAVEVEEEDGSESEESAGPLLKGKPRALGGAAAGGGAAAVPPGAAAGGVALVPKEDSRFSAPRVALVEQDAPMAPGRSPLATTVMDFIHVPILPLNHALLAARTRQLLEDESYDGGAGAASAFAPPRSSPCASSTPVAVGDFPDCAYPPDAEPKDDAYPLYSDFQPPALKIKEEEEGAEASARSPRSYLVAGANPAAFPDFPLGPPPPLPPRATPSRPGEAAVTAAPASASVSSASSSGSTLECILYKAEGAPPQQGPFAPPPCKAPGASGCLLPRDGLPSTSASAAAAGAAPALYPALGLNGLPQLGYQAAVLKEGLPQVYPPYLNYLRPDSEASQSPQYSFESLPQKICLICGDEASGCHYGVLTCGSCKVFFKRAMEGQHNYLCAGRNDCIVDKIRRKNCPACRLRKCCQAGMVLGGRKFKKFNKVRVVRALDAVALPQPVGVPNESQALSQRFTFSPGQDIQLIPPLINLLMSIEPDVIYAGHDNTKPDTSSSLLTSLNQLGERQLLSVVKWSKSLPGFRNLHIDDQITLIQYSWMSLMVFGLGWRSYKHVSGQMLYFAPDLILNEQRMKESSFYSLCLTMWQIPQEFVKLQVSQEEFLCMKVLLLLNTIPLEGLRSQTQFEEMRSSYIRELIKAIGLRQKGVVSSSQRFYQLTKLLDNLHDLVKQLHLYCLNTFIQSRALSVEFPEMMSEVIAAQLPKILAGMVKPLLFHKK
Summary of the method: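 Agonist qHTS: compounds pinned onto 3,000 PR-UAS-bla HEK 293T cells per well in charcoal-stripped serum medium, 16hr at 37C, then beta-lactamase activity measured by LiveBLAzer FRET fluorescence after 2 hours at room temperature.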

[2] = molecular target: Progesterone receptor (Homo sapiens) (UniProt P06401); assay: qHTS assay to identify small molecule antagonists of the progesterone receptor (PR) signaling pathway (AID 1346795; active = well fitted inhibition curve with a large enough effect in the signal ratio in the repeat runs, not every such curve was filed as active; the % refers to the signal ratio)
Summary of the method: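 Antagonist mode with agonist R5020 at 1 nM final and 16 hr incubation at 37C. Reporter was beta-lactamase driven by UAS in HEK293T (PR-UAS-bla), 2% charcoal-stripped serum; signal from LiveBLAzer FRET substrate, 2 hr at room temperature.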

[3] = qHTS assay to identify small molecule antagonists of the progesterone receptor (PR) signaling pathway - cell viability counter screen (AID 1346798); note: nearly all actives have a fitted effect of over 50% in size; note: potency is the fitted concentration of half-maximal effect
Summary of the method: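 Cytotoxicity read as CellTiter-Glo luminescence (30 min, room temperature) in the same wells as the beta-lactamase readout. HEK293T PR-UAS-bla cells in charcoal-stripped 2% FBS received compound and R5020, then 16 h at 37C, 5% CO2.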

[4] = qHTS assay to identify small molecule agonists of the progesterone receptor (PR) signaling pathway - cell viability counter screen (AID 1346799; calls by dose curve; note: nearly all actives have a fitted effect of over 45% in size)
Summary of the method: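 Cytotoxicity measured by CellTiter-Glo luminescence (30 min, RT) in the same wells as the PR beta-lactamase agonist read. Those HEK293T cells had 16 h compound treatment at 37 C in 2% charcoal-stripped FBS medium.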

[5] = qHTS assay to identify small molecule antagonists of the TGF-beta/Smad signaling pathway - cell viability counter screen (AID 1346824); note: nearly all actives have a fitted effect of over 50% in size
Summary of the method: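 SBE-bla HEK 293T cells were plated overnight at 37 C, then given compounds in DMSO plus TGF-beta1 (added as 0.25 ng/mL solution) for 5 hr. After the bla read, CellTiter-Glo was added to the same wells and luminescence read after 30 min at room temperature.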

[6] = qHTS assay to identify small molecule agonists of the TGF-beta/Smad signaling pathway (AID 1346859; active = well fitted activation curve with a large enough effect in the signal ratio in the repeat runs, not every such curve was filed as active; the % refers to the signal ratio; note: series mostly up to about 77 µM)
Summary of the method: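 Fluorescence (ex 405 nm; em 460 and 530 nm) was read 2 h after LiveBLAzer FRET substrate at RT. The preceding compound treatment of overnight-plated SBE-bla HEK293T cells lasted 5 h at 37 C.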

[7] = qHTS assay to identify small molecule agonists of the TGF-beta/Smad signaling pathway - cell viability counter screen (AID 1346829); note: top concentration of the series differs between compounds; nearly all actives have a fitted effect of over 45% in size
Summary of the method: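 CellTiter-Glo luminescence readout; SBE-bla HEK 293T cells, overnight plating, compound 5 hr at 37 C/5% CO2, then bla substrate 2 hr RT, then CellTiter-Glo 30 min RT.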

[8] = molecular target: Thyrotropin-releasing hormone receptor (Homo sapiens) (UniProt P34981); assay: qHTS assay to identify small molecule antagonists of the thyrotropin-releasing hormone receptor (TRHR) signaling pathway (AID 1346877; active = well fitted inhibition curve with a large enough effect in the repeat runs, not every such curve was filed as active; note: series mostly up to about 51 µM)
Sequence of Thyrotropin-releasing hormone receptor (Homo sapiens) (P34981 whole entry, looked up): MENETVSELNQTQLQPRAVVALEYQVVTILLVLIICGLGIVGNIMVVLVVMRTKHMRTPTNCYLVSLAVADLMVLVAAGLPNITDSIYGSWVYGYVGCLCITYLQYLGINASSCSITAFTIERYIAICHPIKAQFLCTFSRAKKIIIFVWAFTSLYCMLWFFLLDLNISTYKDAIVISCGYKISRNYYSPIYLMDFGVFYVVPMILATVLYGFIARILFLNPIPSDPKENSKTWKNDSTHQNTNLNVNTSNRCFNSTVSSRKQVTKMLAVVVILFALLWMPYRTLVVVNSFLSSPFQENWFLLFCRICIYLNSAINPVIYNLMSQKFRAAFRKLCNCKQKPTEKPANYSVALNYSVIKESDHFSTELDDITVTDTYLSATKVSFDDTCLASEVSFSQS
Summary of the method: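 Cells (TRHR-HEK293) are plated and kept 18 h at 37 °C/5% CO2. A calcium-sensitive dye is added for 2 h, compound follows for 5 min at room temperature, and TRH is then given at 1 nM final.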

[9] = molecular target: Thyrotropin-releasing hormone receptor (Homo sapiens) (UniProt P34981); assay: qHTS assay to identify small molecule agonists of the thyrotropin-releasing hormone receptor (TRHR) signaling pathway (AID 1346891; calls by dose curve; note: series mostly up to about 58 µM)
Summary of the method: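 Agonist-mode intracellular calcium readout: kinetic fluorescence over 3 min at 1 s intervals after compound addition to TRHR-HEK293 cells (18 h seeded, 2 h dye-loaded at 37 C). Fifteen concentrations, triplicates.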

[10] = Human pregnane X receptor (PXR) small molecule agonists, qHTS cell viability counter screen (AID 1346977); note: nearly all actives have a fitted effect of over 50% in size
Summary of the method: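 Same-well viability read: CellTiter-Fluor added after 23 hr compound exposure, fluorescence measured 1 hr later. Cells were PXR-Luc HepG2 seeded at 2,000/well in 5% charcoal-stripped FBS medium, rested 5 hr before dosing at 37 C.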

Structure (SMILES) | outcome [1] | Potency [2] | Potency [3] | Potency [4] | Potency [5] | outcome [6] | Potency [7] | outcome [8] | Potency [9] | Potency [10]
CN(C)CC[C@@H](c1ccc(Br)cc1)c1ccccn1 | inactive | inactive | 2.66 µM (active) | inactive | inactive | inactive |  |  |  | 
Cn1sccc1=O | inactive | inactive | inactive |  | inactive | inactive | inactive | inactive | inactive | inactive
CC(=O)/C(C)=C/C1C(C)=CCCC1(C)C (stereo not given) | inactive | inactive | inactive |  | inactive | inactive | inactive | inactive | inactive | inactive
O=c1c2ccccc2nnn1CCl | inactive | inactive | inactive |  | inactive | inactive | inactive |  | inactive | inactive
COc1ccc([C@@H]2Sc3ccccc3N(CCN(C)C)C(=O)[C@@H]2OC(C)=O)cc1 | inactive | inactive | 21.1 µM (active) |  | inactive | inactive | inactive |  |  | inactive
CC(C)(C)c1ccc(OCC2CO2)cc1 (stereo not given) | inactive | inactive | inactive | inactive |  | inactive | inactive | inactive | inactive | 
CC1CCc2cc(F)cc3c(=O)c(C(=O)O)cn1c23 (stereo not given) | inactive | inactive | inactive | inactive | inactive |  |  |  |  | inactive
CC[C@H](C)[C@@H](C(=O)O)n1sc2ccccc2c1=O | inactive | inactive | 30.6 µM (active) | inactive | inactive | inactive | inactive |  | inactive | inactive
CC(C)c1cccc(C(C)C)c1NC(=O)NS(=O)(=O)c1cc(C(C)(C)O)co1 | inactive | inactive | inactive | inactive | inactive | inactive | inactive |  |  | inactive
CCCCC(CC)(CO)CO | inactive | inactive | inactive |  | inactive | inactive | inactive |  | inactive | inactive
COc1ccc(C(C)=O)cc1 | inactive | inactive | inactive | inactive | inactive | inactive | inactive |  | inactive | inactive
CCOC(=O)CC(C)C | inactive | inactive | inactive | inactive | inactive | inactive | inactive |  | inactive | inactive
SC1CCCC1 | inactive | inactive | inactive | inactive | inactive | inactive | inactive |  |  | inactive
NC(=S)N/N=C/c1cccnc1 | inactive | inactive | inactive |  | inactive | inactive | inactive | inactive | inactive | inactive
OCCC1CCCCN1 (stereo not given) | inactive | inactive | inactive | inactive | inactive | inactive | inactive |  |  | inactive
COc1ccc(OC)c(OC)c1 | inactive | inactive | inactive | inactive | inactive | inactive | inactive |  | inactive | inactive
CCCCCCCCCCCCCCCBr | inactive | inactive | inactive |  | inactive | inactive | inactive |  |  | inactive
CCC(=O)OC(C)(C)C1CC=C(C)CC1 (stereo not given) | inactive | inactive | inactive |  | inactive | inactive | inactive |  |  | inactive
CC(C(=O)O)c1ccc(C(=O)c2ccccc2)s1 (stereo not given) | inactive | inactive | inactive | inactive | inactive |  | inactive |  | inactive | inactive
CC(=O)c1ccc2c(c1)[C@H](NC(=O)c1ccc(F)cc1)[C@@H](O)C(C)(C)O2 | inactive | inactive | inactive |  | inactive | inactive | inactive | inactive | inactive | inactive
CCCCCCCCCC=O | inactive | inactive | inactive | inactive | inactive |  | inactive | inactive | inactive | inactive
c1ccc(CNCc2ccccc2)cc1 | inactive | inactive | inactive | inactive |  | inactive | inactive |  |  | inactive
CC(C)NCC(O)c1cc(O)cc(O)c1 (stereo not given) | inactive | inactive | inactive | inactive | inactive | inactive | inactive |  |  | inactive
CCCCOC(=O)/C=C\C(=O)OCCCC | inactive | inactive | inactive |  | inactive | inactive | inactive | inactive | inactive | inactive
COc1cc(C(C)(C)C)c(O)c(C(C)(C)C)c1 | inactive | inactive | inactive | inactive |  | inactive | inactive | inactive | inactive | inactive
Cc1c(Cn2ccnc2)c2ccccc2n1CCC(=O)O | inactive | inactive | inactive | inactive |  | inactive | inactive |  |  | inactive
Cn1c(=O)c2c(ncn2CC(O)CO)n(C)c1=O (stereo not given) | inactive | inactive | inactive |  | inactive | inactive | inactive | inactive | inactive | inactive
COC(Cc1ccccc1)OC | inactive | inactive | inactive | inactive |  | inactive | inactive | inactive | inactive | inactive
S=C(S)NCCNC(=S)S | inactive | inactive | inactive | inactive |  | inactive | inactive |  |  | inactive
